A selection: hits, their analogues and other compounds. The true share with any hit is near 0.9%.
SRC2 TRFRET art: TR-FRET signal artefacts, primary screen, artefact control for PPARgamma SRC-2 agonist project, biochemical. TR-FRET artefact counter-screen; stronger effect = higher value. TR-FRET ratio at 8 µM. actives 0.4% (n = 200,000). AID 1049, 2008
SRC1 TRFRET art: TR-FRET detection interference compounds, primary screen, artefact control for PPARgamma SRC-1 recruitment agonists, biochemical, TR-FRET emission ratio; TR-FRET ratio at 8 µM; TR-FRET detection artefact counter-screen; stronger effect = higher value; actives 0.34% (n = 99,000); AID 1051, 2008; in the data active = TR-FRET ratio above about 2300
PPARg SRC-2 ag: agonists of PPARg-SRC-2 recruitment, primary screen, biochemical, HTS; Peroxisome proliferator-activated receptor gamma (Homo sapiens), P37231; PPARgamma LBD-SRC-2 recruitment; activation, % at 8 µM; actives 0.34% (n = 200,000); in the data active = activation above about 22%;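 note: 0% = vehicle and 100% = reference agonist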
Target sequence (P37231 whole entry, looked up, the tested form may be a part): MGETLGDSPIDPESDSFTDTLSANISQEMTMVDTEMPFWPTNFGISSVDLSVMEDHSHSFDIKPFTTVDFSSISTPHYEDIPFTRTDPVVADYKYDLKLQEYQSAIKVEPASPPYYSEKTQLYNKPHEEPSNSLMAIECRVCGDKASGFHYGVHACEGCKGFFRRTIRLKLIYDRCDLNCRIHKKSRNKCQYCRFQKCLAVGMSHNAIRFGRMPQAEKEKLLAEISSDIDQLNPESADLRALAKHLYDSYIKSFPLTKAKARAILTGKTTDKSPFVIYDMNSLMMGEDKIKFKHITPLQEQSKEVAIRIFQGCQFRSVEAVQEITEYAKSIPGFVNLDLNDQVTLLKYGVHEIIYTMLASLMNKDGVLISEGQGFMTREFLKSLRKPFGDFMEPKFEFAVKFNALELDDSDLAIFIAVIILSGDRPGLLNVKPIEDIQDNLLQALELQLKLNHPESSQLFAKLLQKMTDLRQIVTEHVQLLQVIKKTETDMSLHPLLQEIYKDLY
SRC3 TRFRET art: TR-FRET detection interference compounds, artefact control for PPARgamma SRC-3 recruitment agonists, biochemical, TR-FRET ratio. actives 0.39% (n = 99,000). AID 1048, 2008. TR-FRET ratio at 8 µM. TR-FRET artefact counter-screen, PPARgamma/SRC-3 format; stronger effect = higher value
PPARg SRC1 recr: PPARgamma agonists recruiting SRC-1 coactivator, primary screen, biochemical; Peroxisome proliferator-activated receptor gamma (Homo sapiens), P37231; PPARgamma-SRC-1 coactivator recruitment biochemical assay; activation, % at 8 µM; actives 0.41% (n = 200,000); AID 631, 2007; in the data active = activation above about 19%;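 note: 0% = DMSO and 100% = reference agonist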
PPARg SRC-3 ag: PPARgamma agonists recruiting SRC-3 coactivator, primary screen, biochemical; biochemical PPARgamma/SRC-3 coactivator recruitment assay; activation, % at 8 µM; actives 0.26% (n = 200,000); AID 731, 2007; in the data active = activation above about 23%;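 note: 0% = DMSO and 100% = reference agonist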
* = called active by the depositor; . = not tested or not shown. Cut-off read from the data, not from the text of the source, unless noted: active = TR-FRET ratio above about 2000; inactive = the rest.

SMILES	SRC2 TRFRET art	SRC1 TRFRET art	PPARg SRC-2 ag	SRC3 TRFRET art	PPARg SRC1 recr	PPARg SRC-3 ag
CCOc1ccc(-c2csc(NNC3=NCCCCC3)n2)cc1	1444	2430*	4.6	1370	22.9*	4.8
COc1ccc(CN2CCCC(CNC(=O)c3ccc(F)cc3)C2)c(C)c1C (stereo not given)	1605	1797	6.6	1805	9.2	7.8
COc1ccccc1OC(=O)CCN1c2ccccc2Sc2ccccc21	1756	1668	5.4	2481*	-8.8	-1.6
CN(C)S(=O)(=O)c1ccc(C(=O)Nc2nc(-c3cccs3)cs2)cc1	1736	.	-2.7	.	-5.0	-1.1
O=C(CSc1cn(CC(=O)N2CCCCCC2)c2ccccc12)NCC1CCCO1 (stereo not given)	1701	2044	9.4	1749	13.7	4.3
CCOc1ccccc1-n1c(C)nc2cc(C(=O)O)ccc21	1695	2322*	-3.1	1625	8.1	5.3
Cc1ccc(CN2CCN(Cc3cccc(OCCO)c3)CC2CCO)o1 (stereo not given)	1711	1857	22.0*	1698	5.3	2.6
O=C(NN=C1CCCCCCCCCCC1)c1cccc(S(=O)(=O)N2CCOCC2)c1	1565	1487	-3.6	1399	-6.1	1.6
COc1ccc(C2CC(c3ccc(Br)cc3)=NN2C(=O)CSC2=NCCS2)cc1 (stereo not given)	1826	1958	8.5	2257*	-7.7	5.1
O=[N+]([O-])c1ccc(S(=O)(=O)NCCc2ccncc2)cc1	1678	2050	14.2	1582	3.1	5.9
CCOC(=O)n1cc(-c2cnc(CNC(=O)C(C)(c3ccccc3)c3ccccc3)o2)c2ccccc21	1921	1619	28.3*	1588	8.6	-2.8
Cn1ncnc1SCc1cn2cccnc2n1	1733	2051	8.4	1626	1.9	7.3
N#Cc1c(-c2ccccc2)cc(-c2ccccc2)nc1Br	1449	1479	-3.0	2095*	6.7	19.7
CC(C)[C@H](NC(=O)OC(C)(C)C)c1nnc(SCc2cccc(F)c2)o1	1557	.	15.4	.	55.3*	5.4
COc1ccc(C(=O)NC(=S)N2CCOCC2)cc1OC	1389	1760	1.5	1431	-0.5	0.7
CC(C)(C)c1nnc(NC(=O)CN2C(=O)C3C4C=CC(C4)C3C2=O)s1 (stereo not given)	1429	.	-10.8	.	-0.3	36.3*
COc1ccccc1Nc1nc(C)cc(=O)[nH]1	1643	.	-4.6	.	6.8	6.2
O=C(NCC(=O)N(c1cccnc1)C(C(=O)NC1CCCC1)c1ccc(F)cc1)c1ccco1 (stereo not given)	1527	1713	4.4	1604	4.1	0.7
COc1ccc2c(c1)oc(=O)c1ccccc12	1366	1968	-1.6	1747	-1.1	-3.7
Cc1cc(N2C(=O)C(O)=C(C(=O)c3ccco3)C2c2ccc(O)cc2)no1 (stereo not given)	1340	.	7.7	.	0.3	-10.7
Cc1cc(NS(=O)(=O)c2ccc(Br)s2)no1	1545	.	0.7	.	7.5	-3.6
COc1cccc2sc(N3CCN(c4nc5ccccc5s4)CC3)nc12	1528	.	3.1	.	12.3	30.9*
CC1CCCCN1C(=O)Nc1cccc(C(F)(F)F)c1 (stereo not given)	1781	2319*	5.3	1831	13.2	5.9
COC(=O)c1ccccc1NC(=O)c1cc(-c2ccc(O)cc2)on1	1632	.	3.5	.	34.6*	6.0
CC(NC(=O)COc1ccccc1)C(c1ccccc1)N1CCN(C)CC1 (stereo not given)	1583	2331*	6.5	1665	8.6	1.3
SMILES	SRC2 TRFRET art	SRC1 TRFRET art	PPARg SRC-2 ag	SRC3 TRFRET art	PPARg SRC1 recr	PPARg SRC-3 ag
Cc1ccsc1/C=N/Nc1nc2ccccc2[nH]1	1670	2515*	17.0	1746	13.1	8.3
COc1ccccc1/C=N/NC(=O)c1ccc(Br)cc1	1692	2364*	12.3	1846	4.8	4.1
Cc1ccc2c(C(=O)N3CCN(c4ccccc4)CC3)cc(-c3cccnc3)nc2c1C	1394	2369*	1.9	1604	13.4	-0.9
N/C(=N\OC(=O)COc1ccc(Br)cc1Cl)c1ccccn1	1664	1963	5.0	1619	9.3	4.1
O=C(c1ccco1)N1CCN(Cc2cccc([N+](=O)[O-])c2)CC1	1543	1688	-3.1	1557	8.8	3.9
Cn1ncc([N+](=O)[O-])c1C(=O)N/N=C/c1ccc(F)cc1	1691	1712	7.9	1850	20.9*	4.4
CCOCCCNC(=O)/C(C#N)=C/c1cc(OC)c(O)c([N+](=O)[O-])c1	1780	1839	8.3	1814	6.1	-2.6
O=C(CSc1nnc2c(n1)[nH]c1ccc(S(=O)(=O)N3CCOCC3)cc12)Nc1ccccc1Cl	1683	2042	9.0	2209*	9.6	14.5
CCOC(=O)C1CCN(C(=O)CSc2ccccc2Cl)CC1	1445	1902	2.7	1667	21.2*	3.0
O=C(COC(=O)c1ccc(S(=O)(=O)N2CCOCC2)cc1)Nc1nc(-c2ccccc2)cs1	1618	.	4.5	.	0.4	-2.5
CC1CCN(S(=O)(=O)c2ccc(C(=O)Nc3sccc3C(N)=O)cc2)CC1	1507	.	-2.3	.	29.3*	-0.7
COc1ccc(C2CC(c3ccccc3)=NN2C(=O)COC(=O)c2cnc(Cl)c(Cl)c2)cc1 (stereo not given)	1668	1574	-14.9	1351	-2.8	-7.0
CC(C)CCNC(=O)NC(=O)COC(=O)/C=C/c1cnc2ccccc2n1	2705*	.	63.5*	.	10.5	0.6
CCCc1nnc(SCc2ccc(OC)cc2)n1N	1496	.	6.1	.	-1.5	-4.8
Clc1ccc(-c2cn3cc(Br)ccc3n2)cc1Cl	2032*	2103	16.8	1909	7.4	7.8
O=C(NCc1ccco1)c1ccc(CNc2c(N3CCCCC3)c(=O)c2=O)cc1	1547	1543	5.3	1687	3.0	4.2
CCOc1ccc(NC(=S)NC(C)C(c2ccccc2)N2CCN(C)CC2)cc1 (stereo not given)	1416	1662	2.5	1519	8.2	2.4
CS(=O)(=O)Nc1ccc(C(=O)Nc2ccc(S(=O)(=O)N3CCCC3)cc2)cc1	1992*	2042	3.3	1616	9.1	-2.0
